Assay results from PubChem BioAssay (EPA / NIEHS).
Records with an inconclusive call do not appear. Active and inactive are the calls of the source. Rule for the calls, unless noted: active = hit-call score of the fitted dose curve at least 0.9, where 1 is the maximum; inactive = score below 0.9.

Assays:
[1] = TOX21_p53_BLA_p4_viability: Viability Assessment in the Tox21 HCT-116 p53 Agonism Beta-lactamase Assay, Phase 4 (AID 2283597; active = hit-call score of the fitted dose curve at least 0.9, where 1 is the maximum;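 note: hits lower the luminescence signal meaning cytotoxicity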)
How it was run: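 HCT116 p53-bla cells (4000/well) rested 5 h at 37C, then received compounds in DMSO (217-fold dilution) for 16 h at 37C, 5% CO2. CellTiter-Glo was added after the CCF4-AM read, and luminescence was read after 30 min at room temperature.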

[2] = molecular target: Cellular tumor antigen p53 (Homo sapiens) (UniProt P04637); test: TOX21_p53_BLA_p4_ratio: Tox21 HCT-116 p53 Agonism Beta-lactamase Assay, Ratio, Phase 4 (AID 2283601; active = hit-call score of the fitted dose curve at least 0.9, where 1 is the maximum)
Cellular tumor antigen p53 (Homo sapiens), sequence (P04637 whole entry, looked up): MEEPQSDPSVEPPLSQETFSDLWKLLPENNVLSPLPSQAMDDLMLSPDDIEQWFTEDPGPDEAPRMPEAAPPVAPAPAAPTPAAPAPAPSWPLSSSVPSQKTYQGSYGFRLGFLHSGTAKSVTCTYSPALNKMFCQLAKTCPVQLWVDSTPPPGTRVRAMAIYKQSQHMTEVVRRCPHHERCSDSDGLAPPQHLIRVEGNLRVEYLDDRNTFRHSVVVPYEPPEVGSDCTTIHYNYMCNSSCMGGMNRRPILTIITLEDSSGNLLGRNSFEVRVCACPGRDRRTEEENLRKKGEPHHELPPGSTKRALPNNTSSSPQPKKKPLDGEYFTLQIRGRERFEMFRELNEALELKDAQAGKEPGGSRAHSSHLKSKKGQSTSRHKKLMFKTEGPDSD
How it was run: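 HCT-116 p53 beta-lactamase reporter cells (4000/well) preincubated 5 h, then compound (217-fold dilution of DMSO stock) for 16 h at 37C. CCF4-AM substrate added 2 h at room temperature; 460/530 nm emission ratio fitted upward versus DMSO.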

[3] = TOX21_p53_BLA_p5_viability: Viability Assessment in the Tox21 HCT-116 p53 Agonism Beta-lactamase Assay, Phase 5 (AID 2283600; active = hit-call score of the fitted dose curve at least 0.9, where 1 is the maximum)
How it was run: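 Cells were plated at 4000/well, rested 5 h at 37C, then given compounds in DMSO (217-fold dilution) for 16 h at 37C, 5% CO2. Following the CCF4-AM beta-lactamase read, CellTiter-Glo was added and luminescence was read after 30 min at room temperature.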

[4] = CEETOX_H295R_MTT_cell_viability: Viability Assessment in the CeeTox HT-H295R MTT Assay (AID 2283718)
How it was run: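 Human H295R adrenal cells, prestimulated 48 h with 10 uM forskolin, were exposed 48 h to chemicals in 0.1% DMSO. Viability was measured in the same wells by MTT (0.5 mg/ml, 4 h, 37 C), absorbance 570/650 nm, as percent of controls.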

[5] = CEETOX_H295R_11DCORT_noMTC: CeeTox H295R High-throughput Steroidogenesis Assay for 11-Deoxycortisol (11DCORT), maximum tolerated concentration (MTC) filtered results only (AID 2283911); conditions: actives raise or lower the signal
How it was run: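 HPLC-MS/MS read-out of 11-deoxycortisol after MTBE extraction of H295R medium. Cells: forskolin 10 uM pre-stimulation 48 h, chemical 48 h, 0.1% DMSO final. Bidirectional fit vs DMSO baseline; no MTC filtering.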

[6] = CEETOX_H295R_OHPREG_noMTC: CeeTox H295R High-throughput Steroidogenesis Assay for OH-Pregnenolone (OHPREG), maximum tolerated concentration (MTC) filtered results only (AID 2283912); conditions: actives raise or lower the signal
How it was run: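 H295R cells prestimulated 48 h with 10 uM forskolin, then exposed 48 h to compound (0.1% DMSO). 17alpha-hydroxypregnenolone in medium measured by MTBE extraction and HPLC-MS/MS; bidirectional fit vs DMSO, concentrations not MTT/MTC-filtered.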

[7] = CEETOX_H295R_OHPROG_noMTC: CeeTox H295R High-throughput Steroidogenesis Assay for OH-Progesterone (OHPROG), maximum tolerated concentration (MTC) filtered results only (AID 2283914); conditions: actives raise or lower the signal
How it was run: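 H295R cells prestimulated 48 h with 10 uM forskolin, then exposed 48 h to chemical (0.1% DMSO final). 17alpha-hydroxyprogesterone in medium quantified by HPLC-MS/MS after MTBE extraction; bidirectional fitting versus DMSO, concentrations not MTC-filtered.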

[8] = CEETOX_H295R_ANDR_noMTC: CeeTox H295R High-throughput Steroidogenesis Assay for Androstenedione (ANDR), maximum tolerated concentration (MTC) filtered results only (AID 2283915); conditions: actives raise or lower the signal
How it was run: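 H295R cells, passage 10 or below, prestimulated 48 h with 10 uM forskolin, then exposed 48 h to chemical in 0.1% DMSO. Medium androstenedione extracted with MTBE, quantified by HPLC-MS/MS; concentrations not MTC-filtered; bidirectional fit versus DMSO.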

[9] = CEETOX_H295R_CORTISOL_noMTC: CeeTox H295R High-throughput Steroidogenesis Assay for Cortisol, maximum tolerated concentration (MTC) filtered results only (AID 2283916); conditions: actives raise or lower the signal
How it was run: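 H295R human adrenal cells prestimulated 48 h with 10 uM forskolin, then exposed 48 h to chemical in 0.1% DMSO; cortisol in medium quantified by HPLC-MS/MS; bidirectional fit vs DMSO baseline, concentrations not MTT-filtered for MTC.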

[10] = CEETOX_H295R_CORTIC_noMTC: CeeTox H295R High-throughput Steroidogenesis Assay for Corticosterone (CORTIC), maximum tolerated concentration (MTC) filtered results only (AID 2283917); conditions: actives raise or lower the signal
How it was run: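 H295R adrenal cells pre-stimulated 48 h with 10 uM forskolin, then exposed 48 h to chemical in 0.1% DMSO; corticosterone in medium quantified by HPLC-MS/MS, fitted bidirectionally versus DMSO without MTT-based concentration filtering.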

[11] = CEETOX_H295R_DOC_noMTC: CeeTox H295R High-throughput Steroidogenesis Assay for DOC, maximum tolerated concentration (MTC) filtered results only (AID 2283918); conditions: actives raise or lower the signal
How it was run: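 H295R cells prestimulated 48 h with 10 uM forskolin, then exposed 48 h to chemical in 0.1% DMSO. 11-Deoxycorticosterone in medium measured by MTBE extraction and HPLC-MS/MS; bidirectional fit vs DMSO, no MTC filter.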

[12] = CEETOX_H295R_ESTRADIOL_noMTC: CeeTox H295R High-throughput Steroidogenesis Assay for Estradiol, maximum tolerated concentration (MTC) filtered results only (AID 2283919); conditions: actives raise or lower the signal
How it was run: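 H295R human adrenal cells pre-stimulated 48 h with 10 uM forskolin, then exposed 48 h to chemical (0.1% DMSO final). Estradiol in medium measured by HPLC-MS/MS after MTBE extraction and dansyl derivatization; bidirectional fit versus DMSO, concentrations not MTT-filtered.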

[13] = CEETOX_H295R_PROG_noMTC: CeeTox H295R High-throughput Steroidogenesis Assay for Progesterone (PROG), maximum tolerated concentration (MTC) filtered results only (AID 2283920); conditions: actives raise or lower the signal
How it was run: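 H295R cells, prestimulated 48 h with 10 uM forskolin, exposed 48 h to chemical in 0.1% DMSO. Medium progesterone quantified by MTBE extraction and HPLC-MS/MS; bidirectional fit versus DMSO, concentrations not MTT-filtered.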

[14] = CEETOX_H295R_ESTRONE_noMTC: CeeTox H295R High-throughput Steroidogenesis Assay for Estrone, maximum tolerated concentration (MTC) filtered results only (AID 2283921); conditions: actives raise or lower the signal
How it was run: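 H295R cells prestimulated 48 h with 10 uM forskolin, then exposed 48 h to chemical in 0.1% DMSO; medium estrone measured by HPLC-MS/MS after MTBE extraction and dansyl derivatization, fitted bidirectionally versus DMSO without MTT-based MTC filtering.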

[15] = CEETOX_H295R_TESTO_noMTC: CeeTox H295R High-throughput Steroidogenesis Assay for Testosterone (TESTO), maximum tolerated concentration (MTC) filtered results only (AID 2283924); conditions: actives raise or lower the signal
How it was run: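 H295R cells prestimulated 48 h with 10 uM forskolin, then exposed 48 h to chemicals in 0.1% DMSO final. Testosterone in medium quantified by MTBE extraction and HPLC-MS/MS; bidirectional fit versus DMSO, concentrations […] filtered by MTT-based maximum tolerated concentration.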

Measured: outcome

FC(F)(F)c1ccccc1Cl
inactive: [1] | [2]

FC(F)(F)C(Cl)(Cl)Cl
inactive: [3] | [2]

CS(=O)(=O)OCCOS(C)(=O)=O
not listed: [1] | [2] | [3]
inactive: all other assays above
